Bioassay records (PubChem)
A selection: hits, their analogues and other compounds. The true share with any hit is near 1.3%.
KCNH2 3.1 block: blocks the human KCNH2 3.1 channel isoform; U2OS KCNH2 3.1, thallium flux FluxOr; hits give low values; activity change, % (tested at about 1.8 µM); 0.95% of 340,000 active; AID 720553;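 active means maximum activity change below -70%; inconclusive means maximum activity change from -70% to -50%; inactive means maximum activity change above -50%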;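 further: thallium influx rate constant from kinetic fluorescence after stimulation buffer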
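Normalized rate constant (relative to positive and negative DMSO controls) derived from a 2 min kinetic fluorescence read after stimulation; U2OS cells expressing the 3.1 isoform via virus at 1.77 x 10^8 /mL.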
TRPV1 ag: agonists of human vanilloid receptor 1 (TRPV1) | activation, % at 8.33 µM | 0.19% of 320,000 active | TRPV1-expressing cells, Fluo-8 calcium influx, agonist mode | Q8NER1; in the data active means activation above about 80%; inconclusive means between about 30% and that limit
Target sequence (Q8NER1 whole entry, looked up): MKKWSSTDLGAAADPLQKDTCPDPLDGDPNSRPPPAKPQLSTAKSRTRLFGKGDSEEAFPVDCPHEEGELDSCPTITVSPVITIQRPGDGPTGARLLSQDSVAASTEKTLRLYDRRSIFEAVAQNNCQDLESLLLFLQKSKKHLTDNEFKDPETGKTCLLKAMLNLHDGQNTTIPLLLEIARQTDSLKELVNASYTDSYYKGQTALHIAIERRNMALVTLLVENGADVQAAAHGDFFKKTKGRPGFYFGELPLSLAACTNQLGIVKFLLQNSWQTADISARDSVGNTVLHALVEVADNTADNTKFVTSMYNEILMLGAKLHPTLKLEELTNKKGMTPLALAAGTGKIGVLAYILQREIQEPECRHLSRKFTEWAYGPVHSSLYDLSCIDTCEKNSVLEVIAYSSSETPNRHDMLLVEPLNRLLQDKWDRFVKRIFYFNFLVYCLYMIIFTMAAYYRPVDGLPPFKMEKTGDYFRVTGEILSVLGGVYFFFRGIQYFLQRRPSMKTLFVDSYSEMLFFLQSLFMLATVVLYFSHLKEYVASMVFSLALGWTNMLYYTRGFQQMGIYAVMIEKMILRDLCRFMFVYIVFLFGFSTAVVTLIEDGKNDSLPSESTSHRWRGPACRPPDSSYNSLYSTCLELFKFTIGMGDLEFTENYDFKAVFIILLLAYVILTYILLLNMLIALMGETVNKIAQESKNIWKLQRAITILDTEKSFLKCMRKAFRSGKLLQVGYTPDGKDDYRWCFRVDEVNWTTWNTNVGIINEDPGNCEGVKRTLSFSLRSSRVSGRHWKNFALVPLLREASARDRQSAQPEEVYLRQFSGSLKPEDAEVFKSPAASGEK
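Fluo-8 calcium influx in TRPV1-expressing cells, kinetic read (ex 480/em 520 nm). Compound added and read 3 min for agonist activity, followed by capsaicin at EC20 final and 2 min further read for enhancement.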
TRPV1 potentiator: enhances activation of the human vanilloid receptor TRPV1 | Q8NER1 | TRPV1-expressing cells, Fluo-8 calcium influx, capsaicin EC20 potentiation | potentiation, % at 8.33 µM | 0.02% of 320,000 active | AID 540277; in the data active means potentiation above about 80%; inconclusive means between about 30% and that limit
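Cells expressing TRPV1 were dye-loaded with Fluo-8 and read kinetically: 10 s baseline, 3 min after compound (agonist portion), then 2 min after EC20 capsaicin (allosteric enhancer portion). Calcium-bound dye fluorescence at 480/520 nm.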
KCNH2 WT inh: blocks the wildtype human KCNH2 potassium channel; Q12809; U2OS, BacMam KCNH2, thallium flux FluxOr; hits give low values; activity change, % at 1.84 µM; 0.37% of 340,000 active;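 active means maximum activity change below -70%; inconclusive means maximum activity change between -70% and -50%; inactive means maximum activity change above -50%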
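U2OS cells were transduced with wild-type KCNH2 virus (2.03 x 10^8 / mL) for 4 h at room temperature, then cultured overnight at 37 C. Thallium flux was read with FluxOr dye. Rate constants were normalized to DMSO controls.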
Large screens that a line does not name were inactive.

Cc1ccc2c(c1)CC1(CN2C)C(=O)NC(=O)N(c2ccccc2C)C1=O (stereo not given)	none
COC(=O)C1=C(c2ccc(S(C)(=O)=O)cc2)C[C@@H]2CC[C@H]1N2C(=O)N1CCC(C)CC1	KCNH2 3.1 block -99 (no result: TRPV1 ag, TRPV1 potentiator)
COc1ccc(CNCCc2c(C)[nH]c3ccc(OC(F)(F)F)cc23)c(OC)c1	KCNH2 3.1 block -78
Clc1ccc2c(c1)C(c1ccccc1Cl)=NCc1nnc(N3CCN(CCSc4ccccc4)CC3)n1-2	KCNH2 WT inh -153
N#CCCCCC#N	none (no result: TRPV1 ag, TRPV1 potentiator)
c1ccc(CCCN2CCN(CCOC(c3ccccc3)c3ccccc3)CC2)cc1	KCNH2 3.1 block -117, KCNH2 WT inh inconclusive (no result: TRPV1 ag, TRPV1 potentiator)
CS(=O)(=O)c1ccc(C2=C(CNC(=O)c3cccs3)[C@H]3CC[C@@H](C2)N3Cc2ccccc2)cc1	KCNH2 WT inh inconclusive (no result: TRPV1 ag, TRPV1 potentiator)
COc1ccccc1N1CCN(CCc2c[nH]c3cc4c(cc23)OCO4)CC1	none (no result: TRPV1 ag, TRPV1 potentiator)
Nc1ccc(CCN2CCN(c3cccc(C(F)(F)F)c3)CC2)cc1	KCNH2 3.1 block -72 (no result: TRPV1 ag, TRPV1 potentiator)
CC1(C)OC(c2ccccc2)=C/C(=C/C=C2C(=O)NC(=S)NC2=O)O1	none
O=C(Cn1nc(-c2ccc(Cl)cc2)ccc1=O)N1CCC2(CC1)OCCO2	TRPV1 potentiator 105
Cc1ccc(OP(=O)(NCc2ccccc2)Oc2ccc(C)cc2)cc1	KCNH2 3.1 block -87, TRPV1 ag inconclusive
CCCCCSc1cc(OC)c(CCN(C)C)cc1OC	KCNH2 3.1 block -70
CS(=O)(=O)c1ccc(C2=C(CNC(=O)c3cccs3)[C@H]3CC[C@@H](C2)N3Cc2ccco2)cc1	KCNH2 3.1 block -94 (no result: TRPV1 ag, TRPV1 potentiator)
CCN(CC)CCNCC(=O)Nc1ccc(Cl)cc1C(=O)c1ccccc1	KCNH2 3.1 block -95, KCNH2 WT inh -87
CCOC(=O)C1CCN(Cc2ccc(Cl)nc2)CC1	KCNH2 WT inh -74
O=P(Oc1ccccc1)(Oc1ccccc1)C(Nc1ccccc1)c1ccccc1 (stereo not given)	KCNH2 3.1 block -70
CSc1ccc(CN2CCN(c3ccccc3C)CC2)cc1	KCNH2 3.1 block -114, KCNH2 WT inh -129
O=C(CCCN1CCC(n2c(=O)[nH]c3ccccc32)CC1)c1ccc(F)cc1	KCNH2 3.1 block -71
C=CC(=O)NCNC(=O)C=C	none
O=C(CF)N(O)c1ccc(C=Cc2ccccc2)cc1	none (no result: KCNH2 3.1 block, TRPV1 ag, TRPV1 potentiator)
COc1ccc(OCC(=O)N2CCCC(N3CCN(c4ccccc4C)CC3)C2)cc1 (stereo not given)	KCNH2 3.1 block -74
Cc1ccc2scc(N3CCN(C)CC3)c(=O)c2c1	none (no result: KCNH2 3.1 block, KCNH2 WT inh)
C=CCNC(=S)N1Cc2ccccc2-n2nncc2C1	KCNH2 WT inh -120 (no result: TRPV1 ag, TRPV1 potentiator)
Cc1ccc(OCC(=O)N2CCCC(N3CCN(c4ccc(F)cc4)CC3)C2)cc1 (stereo not given)	KCNH2 3.1 block -86
O=[N+]([O-])c1ccc(NCc2ccccc2)c2nonc12	TRPV1 ag 126, KCNH2 WT inh inconclusive
O=C(NCC1=C(c2ccc3ccccc3c2)C[C@@H]2CC[C@H]1N2Cc1ccco1)c1ccncc1	none (no result: TRPV1 ag, TRPV1 potentiator)
CCOC(=O)C1(CCc2ccccc2)CCN(Cc2ccc3c(c2)OCCO3)CC1	KCNH2 3.1 block -113
CCCc1nnc(NC(=O)CCC(=O)N2CCN(CCOC(c3ccccc3)c3ccccc3)CC2)s1	none
COc1ccc2c(c1O)C13CCN(C)C(C2)C1CCC(=O)C3 (stereo not given)	none (no result: TRPV1 ag, TRPV1 potentiator)
COC(=O)C1=C(c2cccc(OC)c2OC)C[C@@H]2CC[C@H]1N2C(=O)NCCS(C)=O (stereo not given in full)	KCNH2 WT inh -163 (no result: TRPV1 ag, TRPV1 potentiator)
Cc1ccsc1C(=O)C1CCCN(Cc2cccn2-c2ccccn2)C1 (stereo not given)	KCNH2 3.1 block -75
CC12CCC(=O)C=C1CC(O)C1C2CCC2(C)C1CCC2(C)O (stereo not given)	none (no result: TRPV1 ag, TRPV1 potentiator)
Fc1ccc(C(OCCN2CCCC2)c2ccc(Br)cc2)cc1 (stereo not given)	KCNH2 3.1 block -72, KCNH2 WT inh inconclusive
CN1CCN(CC(=O)Nc2ccc([N+](=O)[O-])cc2C(=O)c2ccccc2)CC1	KCNH2 3.1 block -110, KCNH2 WT inh -103
O=C(Cc1cccs1)N1Cc2ccccc2-n2nncc2C1	none (no result: TRPV1 ag, TRPV1 potentiator)
O=C(NCC1=C(c2ccc3ccccc3c2)C[C@@H]2CC[C@H]1N2Cc1ccco1)c1ccc([N+](=O)[O-])cc1	KCNH2 3.1 block -99 (no result: TRPV1 ag, TRPV1 potentiator)
Cc1ccc(OCCSC2=NN2c2cc(C)nc(N)n2)cc1	none
CNC(=O)Oc1cc2c(cc1C(C)(C)C)CCC2	none (no result: TRPV1 ag, TRPV1 potentiator)
CCCCCSc1cc(O)c(C(CNC)C(C)C)cc1OC (stereo not given)	none
COc1cccc2c1C(=O)c1c(O)c3c(c(O)c1C2=O)CC(O)(C(C)=NO)CC3OC1CC(N)C(O)C(C)O1 (stereo not given)	none (no result: TRPV1 ag, TRPV1 potentiator)
CCc1c(C)nc(N)nc1N1N=C1SC(C(C)=O)C(C)=O	none
CCOC(=O)C1(CCc2ccccc2)CCN(Cc2ccc(NC(C)=O)cc2)CC1	none
CN1/C(=C\C=C2C(=O)NC(=S)NC2=O)C(C)(C)c2ccccc21	TRPV1 ag 98
COc1ccccc1N1CCN(Cc2ccc(SC)cc2)CC1	KCNH2 3.1 block inconclusive
O=C(CN1CCOCC1)NCC(=O)Nc1ccc(Br)cc1C(=O)c1ccccc1	none
ClCCN1CCN(c2ccnc3cc(Cl)ccc23)CC1	none
COc1ccc2[nH]c(C)c(CCNCc3cc(OC)c(OC)c(OC)c3)c2c1	none
N#Cc1cc(F)c(N2CCNCC2)cc1Cl	none
CC/C(=C\C=C\[C@@H]1C=C[C@@H]2CCC[C@H]2[C@@H]1C(=O)c1ccc[nH]1)[C@@H]1O[C@@H]([C@@H](C)C(=O)O)CC[C@@H]1C	TRPV1 ag inconclusive
C#CCN1CCN(c2ccc(F)cc2)CC1	none
N#Cc1ccc(N2CCNCC2)c(F)c1	KCNH2 3.1 block -76, KCNH2 WT inh inconclusive
CCOC(=O)C1(CCOc2ccccc2)CCN(Cc2ccc(C)s2)CC1	KCNH2 3.1 block -84, KCNH2 WT inh -94
O=[N+]([O-])c1ccc(N2CCCCCC2)c2nonc12	KCNH2 3.1 block inconclusive, TRPV1 ag inconclusive
COC(=O)C1=C(c2ccccc2OCc2ccccc2)C[C@@H]2CC[C@H]1N2C(=O)NCc1ccc(Br)cc1	KCNH2 3.1 block -82
NN=C(N)N	none
Nc1ccc(CCN2CCCC2)cc1	none
CCSC1=NN1c1cc(C)nc(N)n1	KCNH2 3.1 block -95
c1cc2c(cc1[C@H]1OCC3C1CO[C@@H]3c1ccc3c(c1)OCO3)OCO2 (stereo not given in full)	KCNH2 3.1 block -70 (no result: TRPV1 ag, TRPV1 potentiator)
COC(=O)C1=C(c2ccccc2OCc2ccccc2)C[C@@H]2CC[C@H]1N2C(=O)NCc1ccccc1	none (no result: KCNH2 3.1 block, KCNH2 WT inh)
COc1ccccc1N1C(=O)NC(=O)C2(Cc3cc(C)ccc3N(C)C2)C1=O (stereo not given)	KCNH2 WT inh -124
COc1ccccc1OCC(=O)N1CCCC(N2CCN(c3ccc(F)cc3)CC2)C1 (stereo not given)	none
CCc1nn(CC(=O)N2CCC3(CC2)OCCO3)c(=O)c2cc3ccccc3n12	none
CCN(CC(=O)Nc1ccc(C#N)c(Cl)c1)CC(=O)NC1CCS(=O)(=O)C1 (stereo not given)	none
CCCCCn1c(=O)c(C(=O)NCc2ccncc2)c(O)c2ccccc21	KCNH2 WT inh -75
